The source of these data is PubChem BioAssay AID489025 (Southern Research Specialized Biocontainment Screening …, 2010).

Molecules are shown by their SMILES. In all, about 2,300 compounds went through this assay and about 790 (34%) were called active. How the calls were made is not given here. Some of the results follow. Measured potencies and affinities stand elsewhere.

The experiment can be described thus: THP-1 cell cytotoxicity, dose response, cytotoxicity control for non-replicating M. tuberculosis project (AID 489025). The note with it: THP-1 cell viability; series mostly up to 40 µM.
As for `O=C(OCc1c(Cl)cccc1Cl)c1ccccn1`, the result was inactive.

Consider `CCCN1C(=O)S/C(=C\c2ccc(N3CCOCC3)o2)C1=O`, for which the outcome was inactive.

Regarding `C/C(=N\Nc1ccc(Cl)cc1)c1c(O)cc(C)oc1=O`, the outcome was inactive.

Take `COc1ccc2oc(=O)c(/C(C)=N/NC(=O)c3ccncc3)cc2c1`: the compound was classed as inactive.

As for `COc1cccc(C(=O)C2CCCN(CC3=Cc4cc(OC)ccc4OC3)C2)c1` (configuration not stated), the compound was called inactive.

In the case of `CCn1cc(C(=O)NC(C)C23CC4CC(CC(C4)C2)C3)cn1` (configuration not stated), the call was inactive.

Take `O=C(c1ccc(Cl)cc1)c1nnc(-c2ccncc2)o1`: the result was inactive.

Take `O=C(CCc1ccccc1F)N1CCN(c2ccccc2)CC1`: the compound was called inactive.

Take `Cc1ccc(S(=O)(=O)N2CCC(C(=O)OCc3ccccc3)CC2)cc1C`: the result was inactive.

Regarding `O=C(OCC(=O)N1CCN(c2ccccc2)CC1)c1ccc(Cl)cc1[N+](=O)[O-]`, the result was inactive.

For `O=C(OCC(=O)N1CCN(c2ccccc2)CC1)c1ccc2ccccc2n1`, the result was inactive.

In the case of `CC(NC(=O)COc1ccccc1F)C1CC2CCC1C2` (configuration not stated), the compound was classed as inactive.

Regarding `O=C(NCCc1ccccc1)c1nc(-c2cccs2)no1`, the compound was classed as inactive.

For the compound `COc1ccc(NC(=O)COc2ccccc2)cc1Cl`, the outcome was inactive.

`CCOC(=O)Nc1cccc(OCC(=O)Nc2ccccc2OC)c1`: the compound was called inactive.

For `Cc1ccc(CNCc2cc(Cl)ccc2O)cc1`, the compound was called inactive.

As for `CC(Cc1ccccc1Sc1ccccc1)N(C)C` (configuration not stated), the compound was called inactive.

Turning to `CCOc1ccccc1NC(=O)COn1nnc2ccc(Cl)cc21`, the result was inactive.

Take `CCOc1cccc2cc(C(=O)Nc3nccs3)c(=O)oc12`: the result was inactive.

Consider `OC(C#CCN1CCOCC1)c1cccs1` (configuration not stated), for which the compound was called inactive.

Take `Cc1[nH]nc2c1C(c1ccc(OC(=O)c3ccco3)cc1)C(C#N)=C(N)O2` (configuration not stated): the result was inactive.

Turning to `CCOC(=O)CN1NC2(CCCC(C)C2)NC1=S` (configuration not stated), the outcome was inactive.

On to `CCOC(=O)c1cc(-c2csc(COc3ccccc3Cl)n2)on1`, for which the compound was classed as inactive.

As for `COCCOC(=O)c1c(C)oc2ccc(OC(=O)c3ccco3)cc12`, the outcome was inactive.

On to `CC(=O)N1CCN(C(=O)CC2OC(=O)c3ccccc32)CC1` (configuration not stated), for which the compound was classed as inactive.

For `COCCn1c(C)cc(C(=O)COC(=O)c2ccc(Br)o2)c1C`, the compound was classed as inactive.

For `CCCN1C(=O)SC(CC(=O)Nc2ccccc2)C1=O` (configuration not stated), the result was inactive.

`CNc1nnc(Sc2ncccc2[N+](=O)[O-])s1`: the result was inactive.

Regarding `Nc1nnc(Sc2ncccc2[N+](=O)[O-])s1`, the compound was called inactive.

For `COc1ccc(OCCSc2nnc(Cc3cccc4ccccc34)n2N)cc1`, the result was inactive.

Regarding `O=C(c1ccccc1)n1c(=O)c(F)cn(COCCBr)c1=O`, the compound was classed as inactive.

As to `O=C(Cn1cc([N+](=O)[O-])nc1[N+](=O)[O-])N1CCN(c2ccccc2)CC1`, the outcome was inactive.

Regarding `CCOC(=O)C(Nc1ccc2ccccc2c1)C(=O)OCC`, the compound was called inactive.

As to `Cc1nnc(NC(=O)c2ccc3ccccc3c2)o1`, the outcome was inactive.

With `COc1cccc(NC(=O)c2cc3ccccc3oc2=O)c1`, the outcome was inactive.

On to `O=c1oc2ccccc2c2c1nc(C(F)(F)F)n2-c1ccccc1`, for which the result was inactive.

For `COC(=O)CN(C#N)c1nc(SC)nc(N(C)C)n1`, the compound was called inactive.

With `Cc1ccc(N2NC(=O)/C(=C/C=C/c3ccco3)C2=O)cc1C`, the outcome was inactive.

With `O=C(NC(=S)Nn1cnc2c(cnn2-c2ccccc2)c1=O)c1ccccc1`, the outcome was inactive.

Take `CCOC(=O)Cn1c2ccc(F)cc2c2nc(C)sc21`: the call was inactive.

Regarding `Cc1nnc(N/N=C/c2ccc(Br)cc2)n1N`, the result was inactive.

Regarding `Cc1ccccc1OCC(=O)OCC(=O)c1ccc[nH]1`, the compound was called inactive.

With `CC1(CCc2ccc3c(c2)OCO3)NC(=O)c2ccccc2N1` (configuration not stated), the compound was called inactive.

Consider `O=C(COc1ccc(Br)cc1)N/N=C1/SCC(=O)N1Cc1ccco1`, for which the result was inactive.

As for `CCc1nnc(N/N=C/c2c(F)cccc2Cl)n1N`, the compound was classed as inactive.

As for `Cc1ccsc1/C=N/NC(=O)c1ccncc1`, the result was inactive.

For the compound `O=C(N/N=C1\CCCc2c1[nH]c1ccc(Cl)cc21)c1ccncc1`, the result was inactive.

For `COc1ccc(C(C)=O)cc1COC(=O)c1ccc2ccccc2n1`, the outcome was inactive.

In the case of `c1nc2n(n1)C1=C(CCCC1)C1(CCCCC1)N2`, the outcome was inactive.

Turning to `CCOc1ccc(NC(=O)c2nnn(CC(=O)Nc3ccccc3OC)c2N)cc1`, the compound was called inactive.

For `CC1CCN(S(=O)(=O)c2cccc(C(=O)Oc3ccc([N+](=O)[O-])cc3)c2)CC1`, the compound was classed as inactive.

Turning to `CN(C)S(=O)(=O)c1ccc(C(=O)Oc2ccccc2)cc1`, the call was inactive.

As for `CCOC(=O)c1ccc(NC(=O)NS(=O)(=O)c2ccc(C)cc2)cc1`, the outcome was inactive.

As to `Cc1ccc(NC(=O)CN(C)CC(=O)Nc2ccc(F)c(Cl)c2)cc1`, the call was inactive.

Consider `CC(C)C(=O)Nc1cccc(-c2nc3ccccc3c(=O)o2)c1`, for which the compound was classed as inactive.

On to `CCOC(=O)Cn1c(C)c(Br)c(=O)c2cccc(C)c21`, for which the call was inactive.

Regarding `CN(C)Cc1ccccc1Sc1ccc(Br)cc1`, the result was inactive.

For the compound `FC(F)(F)c1nc(SCc2ccc(Cl)cc2Cl)n[nH]1`, the compound was classed as inactive.

As for `O=C(CN1CCCCC1)Nc1nnc(-c2ccc([N+](=O)[O-])cc2)s1`, the outcome was inactive.

Regarding `O=[N+]([O-])c1ccc(CN2CCN(c3ccccc3Cl)CC2)o1`, the outcome was inactive.

Take `COC(=O)COc1ccc(S(=O)(=O)N2CCN(c3ccccc3F)CC2)cc1`: the outcome was inactive.

As for `Cc1ccccc1N1CCN(Cc2ccc([N+](=O)[O-])o2)CC1`, the call was inactive.

Regarding `Cc1cc2cc(CNC(=O)C3CCCC3)ccc2n1C`, the result was inactive.

On to `O=C(CN1CCN(c2ccccc2)CC1)Nc1nnc(-c2ccccc2)s1`, for which the compound was classed as inactive.

In the case of `O=C(Oc1ccccc1)c1ccc(COC(=O)c2cnccn2)cc1`, the compound was called inactive.

For `Cc1ccc(CNC(=O)c2cnccn2)cc1`, the call was inactive.

As to `COc1ccccc1C1=Nn2c(nnc2C2CCCCC2)SC1`, the compound was classed as inactive.

For the compound `O=C(Nc1ccc(Cl)cn1)C1COc2ccccc2O1` (configuration not stated), the compound was called inactive.

As to `O=c1oc(-c2cccs2)nc2c1cnn2-c1ccccc1`, the result was inactive.

In the case of `Cc1ccccc1Cn1cc(NC(=O)c2noc(C(C)C)c2[N+](=O)[O-])cn1`, the compound was classed as inactive.

Consider `COc1ccc(CN=C(C#N)C2=C(O)c3ccccc3C2=O)cc1`, for which the outcome was inactive.

Take `CC(C)CN1C(=O)CC(Sc2ccccc2C(=O)O)C1=O` (configuration not stated): the outcome was inactive.

For `CC(=O)c1c(C)n(C)c2ccc(OC(=O)c3ccco3)cc12`, the compound was called inactive.

Regarding `Cc1ccc(NC(=O)CCSc2nnc(Cc3ccccc3)o2)cc1`, the outcome was inactive.

For `O=C(NCc1ccccc1CN1CCCC1)c1cc2ccccc2o1`, the compound was called inactive.

As to `Oc1ccc(Cl)cc1CNCc1ccc(F)cc1`, the compound was called inactive.

For the compound `Brc1ccc(-c2ccc(CNCc3ccccn3)o2)cc1`, the result was inactive.
